In assay [1] the target is Thyrotropin receptor (Homo sapiens) (UniProt P16473). Briefly: qHTS assay to identify small molecule agonists of the thyroid stimulating hormone receptor (TSHR) signaling pathway (AID 1224843). Further: nearly all actives have a fitted effect of over 45% in size. The essentials: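 HEK293 cells stably bearing the thyrotropin receptor were plated at 800 cells/well and challenged with compound (30 min, RT). Accumulated cAMP was quantified via cAMP-d2 competing for cryptate-tagged antibody.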

Assay [2] can be described thus: qHTS assay to identify small molecule agonists of the hypoxia (HIF-1) signaling pathway - cell viability counter screen (AID 1224844). Further: nearly all actives have a fitted effect of over 50% in size. The essentials: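 Cells (HRE-bla ME-180, 2,000 per well) sat 5 hrs at 37C, got compound for 17 hrs, were read for CCF4-AM FRET, and were finally lysed with CellTiter-Glo for a 30 min room-temperature luminescence read.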
The nature of assay [3]: qHTS assay to identify small molecule agonists of H2AX (AID 1224845; active means well fitted activation curve with a large enough effect in the signal ratio in the repeat runs, not every such curve was filed as active; the % refers to the signal ratio). An outline of the steps:
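Phospho-H2AX Ser139 measured by HTRF (ex 320 nm; em 665 and 620 nm) after 24 hr antibody incubation. Compounds, 15 concentrations, 0.76% DMSO, were applied to CHO-K1 cells for 3hr at 37C before lysis.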

Assay [4] can be described thus: qHTS assay to identify small molecule agonists of the hypoxia (HIF-1) signaling pathway (AID 1224846; active means well fitted activation curve with a large enough effect in the signal ratio in the repeat runs, not every such curve was filed as active; the % refers to the signal ratio). An outline of the steps: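 A low-serum medium (0.5% dialyzed FBS) holding 2,000 HRE-bla ME-180 cells per well is preincubated for 5 hrs, dosed with compounds by pintool, and kept a further 17 hrs at 37C, 5% CO2 before CCF4-AM FRET detection of beta-lactamase.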
Assay [5] can be described thus: qHTS assay to identify small molecule agonists of H2AX - cell viability counter screen (AID 1224847). Further: nearly all actives have a fitted effect of over 30% in size. Further: potency means the concentration at half of the fitted maximal effect.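 On activity change, negative = cytotoxicity: wild-type CHO-K1 cells; top concentration of the series differs between compounds.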 The essentials: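 CHO-K1 cells plated overnight at 37C, then exposed 3 h at 37C to compounds at 15 concentrations (0.76% DMSO final). Viability by CellTiter-Glo luminescence after 30 min at room temperature.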
Assay [6] in a line: qHTS RealTime-Glo MT Cell Viability Assay in HEK293 cells - 32 hour (AID 1224868; active means well fitted curve in the direction sought with a large enough effect in the repeat runs; an effect the other way counts as inactive or inconclusive; further: nearly all actives have a fitted effect of over 50% in size; further: potency means the concentration at half of the fitted maximal effect). An outline of the steps: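 Assay medium contained NanoLuc luciferase plus cell-permeant prosubstrate, added with HEK293 cells at 600 cells/well. After 5 h at 37 C/5% CO2 compounds were added; plates stayed at 37 C for 40 h with serial luminescence reads.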
Assay [7] is described as follows: A CellTox Green Cytotoxicity Assay to monitor cytotoxicity in HEK293 cells - 0 hour (AID 1224869; active means well fitted curve in the direction sought with a large enough effect in the repeat runs; an effect the other way counts as inactive or inconclusive; further: nearly all actives have a fitted effect of over 50% in size). An outline of the steps: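 Fluorescence intensity, read at 0, 8, 16, 24, 32 and 40 h of compound treatment, reflected dye binding to DNA of dead HEK293 cells; compounds (23 nL, DMSO) were added 5 h after plating cells with reagent.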
Assay [8] in a line: qHTS assay to identify small molecule antagonists of the estrogen related receptor (ERR) signaling pathway from Tox21 library (AID 1224848; active means well fitted curve in the direction sought with a large enough effect in the repeat runs; an effect the other way counts as inactive or inconclusive; further: nearly all actives have a fitted effect of over 50% in size; further: potency means the concentration at half of the fitted maximal effect). An outline of the steps:
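Reading was by luminescence 30 min after ONE-Glo addition. Before that, ERR cells at 2,000 per well had rested 6 h at 37 C/5% CO2 and then received pin-tooled compounds in DMSO for 18 h at 37 C.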

Assay [9] can be described thus: qHTS assay to identify small molecule agonists of the estrogen related receptor (ERR) signaling pathway from Tox21 library (AID 1224849). Further: nearly all actives have a fitted effect of over 15% in size. Conditions: ERR reporter cell line, ONE-Glo luciferase, 18 h; at 92.4 µM (top of the series) unless noted. An outline of the steps:
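Screening used an NTP-provided ERR luciferase cell line. Compounds in DMSO were added 6 h after seeding and left 18 h at 37 C before a 30 min ONE-Glo step and luminescence reading.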

Assay [10] in a line: qHTS RealTime-Glo MT Cell Viability Assay in HepG2 cells - 24 hour (AID 1224867; active means well fitted curve in the direction sought with a large enough effect in the repeat runs; an effect the other way counts as inactive or inconclusive; further: nearly all actives have a fitted effect of over 50% in size; further: potency means the concentration at half of the fitted maximal effect). An outline of the steps:
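qHTS, HepG2, 600 cells/well, RealTime-Glo (NanoLuc + prosubstrate) added with cells; 5 h preincubation; DMSO compound addition; 37 C; luminescence at 0/8/16/24/32/40 h.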

Unmarked numbers belong to inactive results. Inconclusive results are not listed. Active and inactive are the calls of the source. Unless noted, the call rests on the fitted dose curve.
On the % scale 0 is the no-effect control and ±100 the full control effect.

Sequence of Thyrotropin receptor (Homo sapiens) (P16473 whole entry, looked up): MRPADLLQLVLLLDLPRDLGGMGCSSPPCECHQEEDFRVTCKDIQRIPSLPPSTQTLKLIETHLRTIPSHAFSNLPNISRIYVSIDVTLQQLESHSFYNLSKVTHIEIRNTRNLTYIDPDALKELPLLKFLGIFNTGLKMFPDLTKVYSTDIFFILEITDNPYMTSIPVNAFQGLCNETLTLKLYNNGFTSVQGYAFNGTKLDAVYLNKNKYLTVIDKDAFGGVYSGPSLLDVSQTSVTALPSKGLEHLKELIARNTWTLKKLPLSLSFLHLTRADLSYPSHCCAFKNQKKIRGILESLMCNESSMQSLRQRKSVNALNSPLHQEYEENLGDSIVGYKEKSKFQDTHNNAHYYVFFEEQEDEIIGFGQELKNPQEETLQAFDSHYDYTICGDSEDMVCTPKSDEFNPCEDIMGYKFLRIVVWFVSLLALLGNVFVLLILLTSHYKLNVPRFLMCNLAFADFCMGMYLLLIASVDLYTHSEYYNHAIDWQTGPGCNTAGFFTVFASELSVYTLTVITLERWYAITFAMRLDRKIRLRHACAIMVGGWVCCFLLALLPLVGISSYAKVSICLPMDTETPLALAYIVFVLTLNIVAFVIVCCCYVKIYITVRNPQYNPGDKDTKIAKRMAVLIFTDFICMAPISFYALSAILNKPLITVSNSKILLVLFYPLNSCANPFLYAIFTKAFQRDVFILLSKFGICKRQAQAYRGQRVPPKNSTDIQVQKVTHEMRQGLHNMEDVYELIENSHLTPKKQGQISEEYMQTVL

Take `CC(C)(O)CCc1ccccc1`: the Potency entry in assay [1], in [2], in assay [3], in assay [5], in [6] and in assay [7] was “inactive” throughout. Also, the outcome in assay [4] was inactive.

In the case of `CCCCCCCC(=O)OCCCCCC`, the Potency result in [1], in assay [2], in assay [3], in assay [8] and in [10] was “inactive” in each case. For the same compound, in assay [4], the result was inactive. Besides, the activity change, positive = activation in [9] was -7.04%.

As for `COC(=O)CC(C(C)=O)C(=O)OC` (stereo not drawn), the Potency entry in assay [1], in [2], in assay [3], in assay [5], in [6] and in assay [7] was “inactive” in each case. In addition, the outcome in assay [4] was inactive.

For `CCCC(=O)OC(=O)CCC`, the Potency result in assay [1], in [2], in assay [3], in assay [5], in [10] and in assay [7] was “inactive” each time. Further, the result in [4] was inactive.

For the compound `O=c1[nH][nH]c(=O)c2cc([N+](=O)[O-])ccc12`, the Potency result in assay [1], in assay [2], in assay [3], in assay [5], in assay [6] and in [7] was “inactive” each time. Further, in assay [4], the outcome was inactive.

In the case of `CCC(C)(C)C(=O)O`, the Potency entry in assay [1], in assay [2], in [3], in [5] and in assay [6] was “inactive” in each case. Further, the compound was called inactive in assay [4].

With `CC(=O)c1ccc[nH]1`, the Potency result in assay [1], in [2], in [3], in assay [5], in assay [10] and in assay [7] was “inactive” each time. In addition, the outcome in assay [4] was inactive.

Turning to `C=CCOC(=O)COCCC(C)C`, the Potency result in [1], in assay [2], in assay [3], in assay [5], in [10] and in assay [6] was “inactive” each time. Also, in assay [7], the Potency entry was “inactive”. For the same compound, in assay [4], the compound was called inactive.

As to `CC1=CC[C@@H]2C[C@H]1C2(C)C`, the activation in [1] is 21.3% [at 19 µM]; in assay [4], -1.3% [at 15.8 µM]. The activity change, negative = cytotoxicity in [2] was 7.49% [at 15.8 µM]; in assay [5] it was 0.589% [at 31.6 µM]. Further, the activation (H2AX phosphorylation) in [3] is 1.37% [at 31.6 µM]. Further, the cytotoxicity in assay [7] is 0.458% [at 15.8 µM].

On to `O=C1[C@@H]2[C@H]3CC[C@H](C3)[C@@H]2C(=O)N1CCCCN1CCN(c2ncccn2)CC1`, for which the Potency entry in [1], in assay [2], in [3], in assay [5], in assay [10] and in assay [6] was “inactive” in each case. Further, the Potency result in assay [7] was “inactive”. The call in [4] was inactive.

As for `CCCCCCOC(=O)CCCCC`, the Potency entry in assay [1], in assay [2], in assay [3], in assay [5], in [10] and in assay [6] was “inactive” throughout. Further, in assay [7], the Potency result is “inactive”. For the same compound, in [4], the compound was called inactive.

`COC(=O)c1sccc1S(N)(=O)=O`: the Potency result in [1], in [2], in assay [3], in [8], in assay [10] and in assay [6] was “inactive” in each case. Moreover, in [7], the Potency entry was “inactive”. Also, the call in assay [4] was inactive. For the same compound, the activity change, positive = activation in [9] was 0.3%.

Consider `OCC(CO)n1cnc(-c2ccc(F)cc2)c1-c1ccnc(Oc2ccccc2)n1`, for which the Potency entry in assay [1], in assay [2], in [3], in [10], in assay [6] and in assay [7] was “inactive” in each case. The compound was classed as inactive in assay [4]. In assay [8], the Potency was 27.3 µM (active). In assay [9], the activity change, positive = activation was -29%.

Take `O=C1c2ccccc2C(=O)c2c(O)ccc(O)c21`: the Potency entry in [2], in assay [3], in [5], in [8], in assay [10] and in [6] was “inactive” throughout. Besides, in [7], the Potency entry was “inactive”. The result in assay [4] was inactive. The activity change, positive = activation in assay [9] was -2.45%.

Regarding `CCCCCCCCCCCSCC(=O)O`, the Potency result in [1], in [3], in assay [10], in assay [6] and in [7] was “inactive” each time. In addition, in assay [4], the result was inactive. Further, in [9], the activity change, positive = activation was -19.7%.

As for `CC(CCc1ccc(O)cc1)NCCc1ccc(O)c(O)c1` (stereo not drawn), the Potency result in [1], in [2], in [5], in [8], in [10] and in assay [6] was “inactive” in each case. Also, the call in [4] was inactive. The activity change, positive = activation in assay [9] was -12.3% [at 42.5 µM].

Turning to `[Cl][Nd]([Cl])[Cl]`, the Potency result in [2], in assay [3], in assay [5], in assay [8], in assay [10] and in assay [6] was “inactive” in each case. For the same compound, the Potency result in assay [7] is “inactive”. Moreover, the compound was called inactive in assay [4]. Further, in assay [9], the activity change, positive = activation was -6.02%.

With `O=C(O)/C=C/c1ccc(O)c(O)c1`, the Potency entry in assay [1], in assay [2], in assay [5] and in assay [10] was “inactive” each time.

As to `CCOC(=O)Oc1ccc(CCNC(=O)[C@H](CCSC)NC(C)=O)cc1OC(=O)OCC`, the Potency result in assay [1], in assay [2], in assay [5], in assay [6] and in assay [7] was “inactive” throughout. Besides, the result in assay [4] was inactive.

As for `CC[C@H]1OC(=O)[C@H](C)[C@@H](O[C@H]2C[C@@](C)(OC)[C@@H](O)[C@H](C)O2)[C@H](C)[C@@H](O[C@@H]2O[C@H](C)C[C@H](N(C)C)[C@H]2O)[C@](C)(O)C[C@@H](C)/C(=N\OCOCCOC)[C@H](C)[C@@H](O)[C@]1(C)O`, the Potency entry in assay [1], in [3], in [5], in [10] and in [7] was “inactive” throughout. Besides, the result in assay [4] was inactive. In assay [9], the activity change, positive = activation is -14.4% [at 42.5 µM].

With `COc1cc(OC)c2ccc(=O)oc2c1`, the Potency entry in [1], in assay [2], in assay [5], in [10], in assay [6] and in [7] was “inactive” in each case. Moreover, the result in assay [4] was inactive.

Regarding `CN(C)CC/C=C1\c2ccccc2Sc2ccc(Cl)cc21`, in assay [1], the Potency entry was “inactive”. Moreover, the figures for the Potency in assay [5], in assay [10] and in [6] were 49.2 µM (active), 23.9 µM (active) and 23.9 µM (active), respectively. Also, the activity change, positive = activation in assay [9] was -17.7% [at 42.5 µM].

On to `COc1ccc(C(=O)NCc2ccc(OCCN(C)C)cc2)cc1OC`, for which the Potency entry in assay [2], in [3], in [5], in assay [8], in assay [10] and in assay [6] was “inactive” throughout. Further, the Potency entry in assay [7] was “inactive”. The compound was classed as inactive in assay [4]. In assay [9], the activity change, positive = activation was -0.159% [at 42.5 µM].

Regarding `COC(=O)Nc1nc2ccc(C(=O)C3CC3)cc2[nH]1`, the Potency result in [1], in assay [3], in [5], in [10] and in assay [7] was “inactive” throughout. Further, the compound was called inactive in [4].

With `COC(=O)C1=C(C)NC(C)=C(C(=O)OC(C)(C)CN(C)CCC(c2ccccc2)c2ccccc2)C1c1cccc([N+](=O)[O-])c1` (stereo not drawn), the Potency result in assay [1], in assay [2], in assay [5], in [6] and in assay [7] was “inactive” in each case. Besides, the Potency in assay [8] was 13.3 µM (active). The activity change, positive = activation in [9] is -45.4% [at 42.5 µM].

In the case of `COc1ccc(C2C(=O)c3ccccc3C2=O)cc1`, the Potency entry in assay [2], in assay [3], in [5], in assay [8], in [10] and in [6] was “inactive” throughout. Moreover, the Potency entry in [7] is “inactive”. In addition, the call in assay [4] was inactive. For the same compound, the activity change, positive = activation in assay [9] was 13.1% [at 42.5 µM].

Regarding `C1CCCCC1`, the Potency result in assay [2], in assay [3], in assay [5], in assay [8], in assay [10] and in assay [6] was “inactive” in each case. For the same compound, in assay [7], the Potency result was “inactive”. Also, the call in [4] was inactive. Besides, the activity change, positive = activation in [9] was 7.76%.
